# Results: PubChem BioAssay AID1508600 (Functional Genomics Laboratory (NCATS/FGL), 2020)
# The campaign covered roughly 53,000 sequences. About 3,700 (7%) were called active.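 The calls were made as follows: active = gene knockdowns whose robust z-score for IL-1 alpha signal is at least 2 or at most -2, so actives lie on both sides; inactive = the rest.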 The entries come from a sample that favours actives as a whole.
# Experiment: Components of the Cytosolic LPS Sensing Pathway: Gene Identification via Genome-wide siRNA Screen;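 also: robust z of the log signal after scaling to non-targeting control siRNA wells of the plate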
# Details: RAW264.7 macrophages, IL-1a HTRF, actives lie on both sides, screened at 100 nM (by protocol), cells primed 5 h with Pam3CSK4 first
# In short: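 RAW264.7; siRNA 100 nM final, RNAiMAX, 48h 37 degrees C; Pam3CSK4 5 h; LipidA + TransIT-TKO 24 h; IL-1a HTRF; CellTiter-Glo viability; robust z vs negative-control median.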
row,Sequence,z-score
1,GGAUUUUAAACCUUAAGGUTT against Ssty1,0.49 (inactive)
2,CCUUAAUCCAAACAAGUCUTT against Ncl,1.08 (inactive)
3,GCGAGAGUUUUUCUUCAACTT against Hoxc11,0.385 (inactive)
4,GUAUGUUUGGGCUUAGCCUTT against Olfr1348,-1.21 (inactive)
5,GCUUGUAUGAGAUUACCUATT against Ttc1,1.19 (inactive)
6,GCAAAGGUUCUAGUUGAUATT against Cct2,-0.585 (inactive)
7,GCCACUUAAUGUCACUUUATT against Bag2,0.652 (inactive)
8,CCCUAAAAGACAAAGUGCUTT against Cmtm3,0.877 (inactive)
9,GGUAGAACAACAGAACAAUTT against Myo5b,2.9 (active)
10,GGCUCGUCAAAUCAAGUAUTT against H2bc6,-2.37 (active)
11,GGACAGAGCGUGCACUAGATT against Slc66a1,-1.32 (inactive)
12,GCGGGAUUGGUCAUUCCACTT against Mrpl45,2.97 (active)
13,GGCUGUCAGAACCAACUACTT against Tshb,0.214 (inactive)
14,GGACUUAUUCGAUAUAGUATT against Nt5c1b,-1.23 (inactive)
15,CGAAAAUAUGGAUACUACUTT against Ippk,0.732 (inactive)
16,GCUUUGAUUUAUGAGGUCATT against Ttc30a1,0.251 (inactive)
17,GGCCUACCACCUUCAGAAGTT against Rpl37,2.01 (active)
18,GGUGUUCAGACUACCCUCUTT against Serpina3m,-1.16 (inactive)
19,GGAUCUGGACUUAAUGCUCTT against Tfeb,-0.383 (inactive)
20,GGUACUUUUAUCUUAGCUATT against Paral1,0.0889 (inactive)
21,GGAUCCCAAGUUCAAAGCCTT against Rfxap,2.07 (active)
22,GGGCUUAAGGAAUAAACCATT against Phtf2,-0.317 (inactive)

row,Sequence,z-score
1,GCCUUGGACUGCUUUGGAUTT against Dync1li1,-0.379 (inactive)
2,GCCUAAGAGUUUCAAUAAGTT against Tgtp1,-1.21 (inactive)
3,GGCAACAUUGAACAUGCCUTT against Stambp,-1.76 (inactive)
4,GCAGAGAGUUUUUAUCUGCTT against Vmp1,0.0579 (inactive)
5,GCAAUUCCACGUAUGGAUUTT against Olfr652,0.336 (inactive)
6,GGCAGAACUACUUUUAUAGTT against Cldn17,0.436 (inactive)
7,CCUUGAUUGAGCCUGACUUTT against Hook2,0.543 (inactive)
8,CCAAGACUGUGACAAGUUUTT against Ctsz,-0.557 (inactive)
9,GCAUAGCAGGAAGGCCUUGTT against Htr6,0.183 (inactive)
10,GUAAGGUAUUCAGUGACCUTT against Olfml2a,-2.23 (active)
11,GGAGAAAAAGAGAAGUAUUTT against Skint9,-0.874 (inactive)
12,GGUCAUUUCAAGUGCUAAGTT against Adgra1,2.76 (active)
13,GGUUUUGUUAAAGAAGACGTT against 4833439L19Rik,-2.25 (active)
14,CCCUCAACUUUCAGAUCAGTT against Naa10,2.81 (active)
15,GCCGAUGACACUAUCUACCTT against Cryz,0.465 (inactive)
16,GGCACAAAAGAAGAAGAUGTT against Retsat,-1.7 (inactive)
17,GCAACAAUGUGGUUCCUAUTT against Rab11a,0.616 (inactive)
18,GGUACAAGACUGUCAUGUGTT against Mrpl3,0.356 (inactive)
19,GGGUUAUGAAGAAGCUCCUTT against Olfr1262,-1.52 (inactive)
20,GCUCUACUGCUUCCUUGUUTT against Olfr229,-0.338 (inactive)
21,CGAAGAAUGACGAUGAUAUTT against Ppp4r3a,-2.41 (active)
22,GCCUAAGGAUCCUGGGUUATT against Orai3,1.43 (inactive)

row,Sequence,z-score
1,GGUAGAAUCCGGUUACCACTT against Tox,0.704 (inactive)
2,GGAAGAAGAGGAUGAGAUUTT against Clcn6,-1.73 (inactive)
3,GGCACUGCACUUUAACAUATT against Serpinb7,-0.402 (inactive)
4,GGUAACAAACCGAAAGUAUTT against Polr3k,-0.539 (inactive)
5,GCGGUUUUGUGUCAGGGACTT against 4833408A19Rik,-0.682 (inactive)
6,CCAGGACUUACUCAGUAAUTT against Setd6,-0.72 (inactive)
7,GGCCUCAUGCAGGAACAUUTT against Polr2d,-2.34 (active)
8,GGUAGAGGUUAUAUAGGCATT against Ms4a6d,0.282 (inactive)
9,GGAAAUGUUGAAUCUUGCUTT against Mfsd4a,0.0725 (inactive)
10,GGUGGAAAGUGCAUAGACATT against Notch3,0.789 (inactive)
11,GAUUCUUGUCGCUCAUAGCTT against Vmn1r52,-0.535 (inactive)
12,GCCAGACUGAGCUACAAAATT against Gm9732,-1.3 (inactive)
13,GGAGCUGCUUUCAAAGCUGTT against Ccdc136,-0.831 (inactive)
14,GGAAGUUGUUGGGAACUUCTT against Afmid,-0.401 (inactive)
15,GCUAGGAGCUAGGAAUCCGTT against Pdzd3,-0.682 (inactive)
16,GGCAUUCAGGAAGUUACUGTT against Krt75,-1.63 (inactive)
17,GCCAUAUGAUAAUAUAGAGTT against Gbp6,-0.574 (inactive)
18,GGCAUGAGUGCAUUUGCUATT against Ifi203,-0.673 (inactive)
19,GGAUACUCGGGAUCUAGUATT against Anxa11,-1.44 (inactive)
20,GCUUGAUCGAAGAAAGACATT against Tdrd3,0.709 (inactive)
21,CCUCAAGAUAAACCGACAATT against Bard1,0.388 (inactive)
22,GCCGUACCGGAUUUUUUUCTT against Smyd3,4 (active)

row,Sequence,z-score
1,GUGCAAACGGCAAACAUUCTT against 1700001G17Rik,1.89 (inactive)
2,GGAUUAUCAGAAGUGUGUCTT against Mrps35,-0.117 (inactive)
3,CCUAAGGAAGAUAAACCGGTT against Sh2d7,-2.43 (active)
4,GGAGACAGAAAAUCAAGGCTT against Taf7,-0.506 (inactive)
5,GGAGCAGUAUAUCCUACAUTT against Olfr510,2.82 (active)
6,CCAUUCCUACAGCAUGCGUTT against Slc27a1,0.523 (inactive)
7,GGAUGUGAAACAUGCUUUUTT against Olfr1030,0.536 (inactive)
8,GGAUGUGACAUGAAUCCUGTT against Ankle1,-0.49 (inactive)
9,GCGAGUCUAUGUGUUCCCUTT against Cox4i2,0.187 (inactive)
10,CGGCCGUCAGCUUCUUUUATT against Olfr283,-0.204 (inactive)
11,GGACUCAAUAAGAACCUCGTT against Papss1,-1.25 (inactive)
12,GGCCUUGUAAAUUAUGCAUTT against Klhl23,0.61 (inactive)
13,GCAUCAUCGUGGGAAACCUTT against Olfr1284,0.331 (inactive)
14,GCUACAGGGAAAAAGUUCCTT against Olfr994,0.383 (inactive)
15,GCACCAUUUUAAGAUCUGCTT against Prr13,0.238 (inactive)
16,GGAGGAGUAUGUUAAGGCCTT against Myh6,0.193 (inactive)
17,GGUGAAUUUGAUUGAUGAGTT against Ccnl2,-2.3 (active)
18,GCCUUUUAUACAUGUUUGATT against B130024G19Rik,-1.55 (inactive)
19,GGACCUUCUUCAAGAAAGUTT against Olfr430,0.0987 (inactive)
20,GGCUUAUUAUCAGGAAAUGTT against Plcz1,-1.32 (inactive)
21,GGAUAUUUAUUGUAUCCCATT against Col8a1,-0.918 (inactive)
22,GGUAGAUCAGUAAUAGUUATT against Glrb,0.837 (inactive)

row,Sequence,z-score
1,GGGUGUCACAAAAUAAAAUTT against Sigirr,-0.245 (inactive)
2,GCUGGGUCAAACAUGACGUTT against Klhl17,0.452 (inactive)
3,GGUUUGUUGUUGUUUUUGGTT against Vezt,0.44 (inactive)
4,GGUCCUACAAAAAGAUGGATT against Mettl7b,-0.536 (inactive)
5,GAGACACUUGUGCUGUAGGTT against F730035P03Rik,0.108 (inactive)
6,GGAGUUGAGGUGAUUAUCUTT against Olfr1222,-2.33 (active)
7,GCAGUUCACGCAGUGGAAGTT against Fam25c,1.3 (inactive)
8,CCCUCAAGGCUGAUAAACATT against Il17b,-2.26 (active)
9,GGCGAAAACGGUAAAGCCUTT against H1f4,0.448 (inactive)
10,CCAGGUCGAACUUCUGUGCTT against Slc39a8,-0.82 (inactive)
11,GCACUGUGAGUGGAUACUUTT against Slc5a3,0.13 (inactive)
12,GGCUGAGAUCUAGCUUACATT against H3c15,-3.21 (active)
13,GGUGCCUUCUGUAAACGAGTT against Foxc2,2.81 (active)
14,GGACGUGUUCGGAAACCUATT against Psmc3ip,0.134 (inactive)
15,GGAAUGUUCCUUCGAGCAGTT against Ccdc28b,-0.197 (inactive)
16,UUCUUGACAGCUGGAAGAGTT against Irgc1,0.12 (inactive)
17,GGGAAGCCUUUCUUGUCAGTT against Vmn1r40,-0.847 (inactive)
18,GGUUGGAAAUGAAAUCAAUTT against Erc2,2.36 (active)
19,GGCCUUUUUUCUAUAUCUATT against Galnt3,-0.637 (inactive)
20,GGACUUGAUCAAUGGCUAUTT against Wscd1,-0.043 (inactive)
